Results on 37 compounds are retold here after PubChem BioAssay (NCI).

This is part of a sample that, as a whole, favours compounds with a hit. Of some 79,000 tested, about 15% had one in any assay. Unmarked numbers belong to inactive results. The source made the active and inactive calls. No stated cut-off is given here; in the data, active means growth inhibition above about 70%; inactive means the rest.

Assay [1] can be described thus: NCI Yeast Anticancer Drug Screen. Data for the rad50 strain (AID 155).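 Further: 0% = growth of vehicle-only cultures of the same strain.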 The settings on record: S. cerevisiae rad50 strain growth inhibition; at 50.0 µM; stronger effect = higher value. In outline:
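Cells are treated with compound, grown, and their growth is then scored against vehicle-only cultures of the same repair-deficient yeast strain.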

The nature of assay [2]: NCI Yeast Anticancer Drug Screen. Data for the mec2-1 strain (AID 157). The settings on record: S. cerevisiae mec2-1 strain, at 50.0 µM, stronger effect = higher value. In outline:
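Each compound was tested on mec2-1 yeast, a strain altered in DNA damage repair or cell cycle control. Growth inhibition is reported relative to vehicle.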

Assay [3] is described as follows: NCI Yeast Anticancer Drug Screen. Data for the sgs1 mgt1 strain (AID 161).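 Further: 0% = growth of cultures given vehicle only.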 The settings on record: S. cerevisiae sgs1 mgt1 strain, at 50.0 µM, stronger effect = higher value. A digest of the protocol:
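Genetically altered yeast, compound exposure, growth inhibition relative to vehicle.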

Assay [4] can be described thus: NCI Yeast Anticancer Drug Screen. Data for the cln2 rad14 strain (AID 165).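 Further: 0% = growth equal to vehicle treated cultures.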 As to conditions: S. cerevisiae cln2 rad14 strain, at 50.0 µM, stronger effect = higher value. In outline: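 Test compounds were added to cln2 rad14 yeast cultures; inhibition of growth was then determined by comparison with vehicle treatment.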
Assay [5] is described as follows: NCI Yeast Anticancer Drug Screen. Data for the bub3 strain (AID 167). The settings on record: S. cerevisiae bub3 mutant strain, at 50.0 µM, stronger effect = higher value. In outline: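 Part of a panel of yeast mutants defective in DNA damage repair or cell cycle regulation. Each strain is grown with compound, and inhibition is calculated relative to solvent-treated cultures.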

Assay [6] can be described thus: NCI Yeast Anticancer Drug Screen. Data for the mlh1 rad18 strain (AID 175). The settings on record: S. cerevisiae mlh1 rad18 strain growth inhibition; at 50.0 µM; stronger effect = higher value. A digest of the protocol:
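Inhibition values reflect reduced growth of mutant yeast versus vehicle-treated controls following compound exposure; the mutations affect DNA damage repair.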

For `CC(=O)c1ccc(OC(=O)Nc2ccc(C)cc2)cc1`, the growth inhibition in assay [1] is -2.25%; in assay [2], 27.3%; in assay [3], 17.8%; in assay [4], -6.2%; in assay [5] it was 26.5%; in assay [6], 15.6%.
Turning to `COc1cccc(/C(C=O)=C(\Cl)c2ccc(OC)c(OC)c2)c1`, the growth inhibition in assay [1] was 10.1%; in assay [2] it was 9.55%; in assay [3], 12.4%; in assay [4], 6.7%; in assay [5], 33.5%; in assay [6] it was -8.3%.
In the case of `OC1OCc2cc3ccccc3cc21` (configuration not stated), the growth inhibition is 21.4% in assay [1]; -0.95% in assay [2]; -8.35% in assay [3]; 3.6% in assay [4]; -7.8% in assay [5]; 3.65% in assay [6].
Take `CCOc1ccc(NC(=O)Nc2cccc(Cl)c2C)cc1`: the growth inhibition is 0.45% in assay [1]; 9.25% in assay [2]; 11.4% in assay [3]; -13.8% in assay [4]; 9.85% in assay [5]; -20.6% in assay [6].
With `O=C1CC2(C(=O)N1CN(Cc1ccccc1)Cc1ccccc1)c1ccccc1-c1ccccc12`, the growth inhibition was 34.5% in assay [1]; 2.1% in assay [2]; -5.55% in assay [3]; 14.1% in assay [4]; -1.1% in assay [5]; 22.4% in assay [6].
For the compound `COC(=O)[C@]12CCC(C)(C)C[C@H]1C1=CC[C@@H]3[C@@]4(C)CC[C@H](OC5OC(CO)C(O)C(O)C5OC5OC(CO)C(O)C(O)C5O)C(C)(C)[C@@H]4CC[C@@]3(C)[C@]1(C)CC2` (some centres not stated), the growth inhibition in assay [1] is 89% (active); in assay [2], 90.8% (active); in assay [3] it was 91.4% (active); in assay [4] it was 90% (active); in assay [5] it was 90.9% (active); in assay [6] it was 89.5% (active).
For `CCC1(CC)SCc2nc3ccccc3n21`, the growth inhibition is 23% in assay [1]; 18.2% in assay [2]; 58.3% in assay [3]; 29.3% in assay [4]; 58.8% in assay [5]; 42.3% in assay [6].
Regarding `COc1cc(C=O)c(-c2c(C=O)ccc3c2OCO3)c(OC)c1OC`, the growth inhibition in assay [1] was 24.4%; in assay [2], -1.9%; in assay [3], 30.2%; in assay [4], 18.1%; in assay [5], 26%; in assay [6] it was -1.5%.
In the case of `N#CC1CC=CCC1` (configuration not stated), the growth inhibition in assay [1] is 19.4%; in assay [2], 4.95%; in assay [3], 0.35%; in assay [4] it was 15.2%; in assay [5], -12.9%; in assay [6], -5.65%.
Turning to `Oc1ccccc1-n1nc2ccc3nonc3c2n1`, the growth inhibition in assay [1] was -16.8%; in assay [2], -61.1%; in assay [3], -38.9%; in assay [4], -35.9%; in assay [5], -1%; in assay [6], -40.5%.
On to `O=C(O)/C(=N\O)c1cnnn1-c1ccccc1`, for which the growth inhibition in assay [1] is -5.95%; in assay [2] it was 11.9%; in assay [3], -8.45%; in assay [4], 3.35%; in assay [5] it was -17.6%; in assay [6], -25.9%.
As to `CCC(c1ccc(OC)cc1)C(C(C)=O)c1ccc(OC)cc1` (configuration not stated), the growth inhibition in assay [1] is -5.55%; in assay [2], -13%; in assay [3] it was -4.1%; in assay [4], -22.9%; in assay [5] it was 25.6%; in assay [6] it was -5.85%.
`CC(=O)c1ccccc1C(C)c1ccc(C)c2ccccc12` (configuration not stated): the growth inhibition in assay [1] is -1.65%; in assay [2] it was 12.4%; in assay [3], 6.75%; in assay [4] it was -11.8%; in assay [5], 2.95%; in assay [6], 2.3%.
Consider `CC1=C(C(=O)NNC(=O)C[N+](C)(C)C)CC(C(=O)NNC(=O)C[N+](C)(C)C)=C(C)N1`, for which the growth inhibition in assay [1] was -12.4%; in assay [2] it was -21.1%; in assay [3] it was -10.9%; in assay [4], -31.2%; in assay [5], -13.2%; in assay [6], -39.9%.
`C=C1c2ccccc2N(S(=O)(=O)c2ccc(C)cc2)C12CCCCC2`: the growth inhibition is 3.9% in assay [1]; 14.6% in assay [2]; -10.2% in assay [3]; -3.2% in assay [4]; -0.7% in assay [5]; -6% in assay [6].
With `O=S(=O)(C(c1ccccc1)C(O)(c1ccccc1)c1ccccc1)N1CCCC1` (configuration not stated), the growth inhibition in assay [1] is 29.6%; in assay [2] it was -0.45%; in assay [3] it was 27.4%; in assay [4] it was -21.8%; in assay [5], 1.25%; in assay [6] it was 22.6%.
As for `N#CCCCCCCO`, the growth inhibition in assay [1] is 14.6%; in assay [2], -20.6%; in assay [3] it was 11.4%; in assay [4], 15.4%; in assay [5], 5.35%; in assay [6], 17.5%.
With `CC(=O)Nc1ccc(C(=O)N2N=C(C)/C(=C/c3cccc([N+](=O)[O-])c3)C2=O)cc1`, the growth inhibition in assay [1] is -9.8%; in assay [2] it was -17.6%; in assay [3], -47.5%; in assay [4], 2.55%; in assay [5] it was -21.9%; in assay [6] it was -32.2%.
`C(/C=C/c1ccccc1)=C1SCCCS1`: the growth inhibition in assay [1] is 0.55%; in assay [2] it was -7.6%; in assay [3] it was -4.7%; in assay [4], -18.9%; in assay [5], -2.15%; in assay [6], -4.6%.
As for `CCOC(=O)C(C(=O)OCC)C(NC(=O)Nc1cc(C(F)(F)F)ccc1OC)(C(F)(F)F)C(F)(F)F`, the growth inhibition in assay [1] is 23.1%; in assay [2], 11.6%; in assay [3], 11.4%; in assay [4] it was 3.45%; in assay [5], 21.6%; in assay [6], 24.8%.
Take `Cc1cc2c(=O)cc(-c3ccc(C(=O)O)cc3)oc2c(C(=O)O)c1C`: the growth inhibition was 7.1% in assay [1]; 4.3% in assay [2]; 22.8% in assay [3]; 29.8% in assay [4]; 5.7% in assay [5]; 10.5% in assay [6].
For the compound `CCc1c(CO)cnc(C)c1OP(=O)(O)O`, the growth inhibition was -33.5% in assay [1]; -39.5% in assay [2]; -18.1% in assay [3]; 3.65% in assay [4]; -39.6% in assay [5]; -22.6% in assay [6].
`O=C(NC1C=Nc2ccc([N+](=O)[O-])cc2NC1=O)c1ccc(Cl)cc1` (configuration not stated): the growth inhibition is 13.2% in assay [1]; 7.8% in assay [2]; 7.35% in assay [3]; -18% in assay [4]; -1.85% in assay [5]; -8.5% in assay [6].
As to `COc1ccc(SC/C(=N\NOS(=O)(=O)c2ccc(C)cc2)c2ccccc2)cc1`, the growth inhibition in assay [1] is 85.1% (active); in assay [2], 34.1%; in assay [3], 93.3% (active); in assay [4], 61%; in assay [5], 61%; in assay [6], 87.7% (active).
In the case of `COc1c2c(cc3nc4ccccc4nc13)CCC(C(C)(C)O)C2` (configuration not stated), the growth inhibition in assay [1] was 17.9%; in assay [2] it was -10.2%; in assay [3] it was -3.45%; in assay [4], 3.9%; in assay [5], -0.7%; in assay [6], 6.3%.
`CC1CC[N+](C)([B-](F)(F)F)CC1` (configuration not stated): the growth inhibition in assay [1] was 0.85%; in assay [2], 1.85%; in assay [3] it was 11.5%; in assay [4] it was -31.1%; in assay [5], 2.45%; in assay [6], 11.1%.
Consider `OC1CCC2CCCC2C1` (configuration not stated), for which the growth inhibition in assay [1] was 1.6%; in assay [2], -1.7%; in assay [3] it was -2.2%; in assay [4], 1%; in assay [5], -8.6%; in assay [6], -1.2%.
Take `CC(C)NCC(=O)CCCBr`: the growth inhibition was -5.15% in assay [1]; 0.85% in assay [2]; -3.8% in assay [3]; -23.1% in assay [4]; 5.45% in assay [5]; 10.8% in assay [6].
`O=c1[nH]cc(COCC(F)(F)C(F)(F)C(F)(F)C(F)F)c(=O)[nH]1`: the growth inhibition in assay [1] was -1.35%; in assay [2] it was -14.9%; in assay [3] it was -3.7%; in assay [4] it was 0.5%; in assay [5] it was -17.5%; in assay [6], 1.2%.
With `OC1(c2ccccc2)C(c2ccccc2)=C(c2ccccc2)C(c2ccc(CCCCCCCCc3ccc(C4=C(c5ccccc5)C(O)(c5ccccc5)C(c5ccccc5)=C4c4ccccc4)cc3)cc2)=C1c1ccccc1` (configuration not stated), the growth inhibition is -20.4% in assay [1]; -3.95% in assay [2]; -7.5% in assay [3]; -28.1% in assay [4]; -23.6% in assay [5]; -9.15% in assay [6].
Turning to `CCO[C@@H]1C2C=CC(C2)[C@H]1[N+](=O)[O-]` (some centres not stated), the growth inhibition in assay [1] is -11.8%; in assay [2], 12.2%; in assay [3] it was -5.65%; in assay [4], 15.4%; in assay [5], 3.05%; in assay [6] it was -5.4%.
On to `Nc1ncnc2c1nnn2CCCCCC(=O)O`, for which the growth inhibition in assay [1] was -6.25%; in assay [2], 27.8%; in assay [3] it was 21.8%; in assay [4] it was -7.95%; in assay [5] it was 11.8%; in assay [6] it was -13.9%.
In the case of `C1CCN(c2nn[nH]n2)CC1`, the growth inhibition is 4.05% in assay [1]; -2% in assay [2]; 3.75% in assay [3]; -10.3% in assay [4]; 12.4% in assay [5]; 0.4% in assay [6].
Take `CCOc1ccc2cc3c(nc2n1)[nH]c1ccccc13`: the growth inhibition was -27.4% in assay [1]; 4.15% in assay [2]; -0.3% in assay [3]; -16.1% in assay [4]; 8.25% in assay [5]; 11.1% in assay [6].
Take `Cc1nc(N)nc(C)c1N=Nc1cc(Br)ccc1Br`: the growth inhibition in assay [1] was 26.1%; in assay [2], -14.1%; in assay [3], -15.4%; in assay [4], -13.7%; in assay [5] it was 0.35%; in assay [6], -7.6%.
For `COc1onc(C)c1CC(=O)O`, the growth inhibition in assay [1] was 2.7%; in assay [2], 1.2%; in assay [3] it was -7.3%; in assay [4], -32.1%; in assay [5] it was -8.65%; in assay [6] it was 2.75%.
With `O=C(CCCSCCCC(=O)NN=C1CCSCC1)NN=C1CCSCC1`, the growth inhibition is -0.9% in assay [1]; -4.3% in assay [2]; 10.8% in assay [3]; 21.2% in assay [4]; -7.85% in assay [5]; -7.65% in assay [6].
